CYP2C19 act = increases human CYP2C19 enzyme activity; 96,000 tested, under 10 active; activation factor at 5 µM; recombinant CYP2C19, luciferin-H EGE luminescence; active compounds read high; 0 = fully inhibited enzyme, 1 = untreated enzyme;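 active = activation factor of at least 2 at 5 µM in the primary screen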;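 also: 0 = wells with 2.5 mM tranylcypromine and 1 = vehicle-only wells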
Target sequence (P33261 whole entry, looked up): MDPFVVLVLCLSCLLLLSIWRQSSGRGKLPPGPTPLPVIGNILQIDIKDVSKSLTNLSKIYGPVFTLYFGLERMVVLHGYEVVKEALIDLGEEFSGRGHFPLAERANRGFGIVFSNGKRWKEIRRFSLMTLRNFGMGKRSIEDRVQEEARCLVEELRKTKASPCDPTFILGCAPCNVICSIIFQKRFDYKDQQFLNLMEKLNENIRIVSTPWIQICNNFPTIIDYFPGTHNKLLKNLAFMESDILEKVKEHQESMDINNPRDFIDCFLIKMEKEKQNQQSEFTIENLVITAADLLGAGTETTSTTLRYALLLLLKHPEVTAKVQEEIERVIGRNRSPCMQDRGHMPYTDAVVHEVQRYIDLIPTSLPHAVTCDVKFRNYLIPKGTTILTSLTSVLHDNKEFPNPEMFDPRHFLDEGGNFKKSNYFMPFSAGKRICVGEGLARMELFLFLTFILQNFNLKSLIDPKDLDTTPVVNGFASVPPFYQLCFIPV
CYP2C19 inhib = blocks human cytochrome P450 2C19; P33261; CYP2C19 Supersomes, luciferin-H EGE luminescence, 30 min; inhibition, % at 5 µM; 96,000 compounds, 21% hits; AID 778;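 active = CYP2C19 inhibition above a set limit at 5 µM in the primary screen, cut at about 50% in these data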;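 also: plate controls were negative control wells for no effect and 2.5 mM tranylcypromine positive control for full effect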
PostGolgi ctrl = yeast control strain growth, post-Golgi counter-screen | 98,000 compounds, 5% hits | AID 738 | efflux-deficient yeast background strain, growth absorbance A615, 16 h | inhibition, % at 10 µM
CYP2C9 activ = activators of human CYP2C9; recombinant CYP2C9, luciferin-H conversion, luminescence; active compounds read high; factor 1 = untreated enzyme, 0 = blocked; activation factor at 5 µM; 96,000 compounds, 1.4% hits;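 active = activation factor of 2 or more for CYP2C9 at a 5 µM dose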;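 also: 0 = sulfaphenazole-blocked wells and 1 = vehicle-only wells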
PostGolgi yeast = growth inhibition of a yeast mutant, post-Golgi transport screen; post-Golgi transport phenotypic cell assay; inhibition, % at 10 µM; 98,000 compounds, 0.9% hits; AID 739;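 also: yeast cells grown in 1536-well plates; yeast grown about 18 h at 30C before absorbance read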
CYP2C9 inhib = human CYP2C9 inhibition. P11712. CYP2C9 Supersomes, luciferin-H conversion, luminescence. inhibition, % at 5 µM. 96,000 compounds, 20% hits;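 active = blocking of liver enzyme CYP2C9 beyond about 50% at 5 µM, limit read from the data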
An asterisk follows results filed as active; . = not tested or not shown. Sampled rows, rich in hits. Any-hit rate of the full collection: about 32%. Rule as the data show it, unless noted: active = inhibition above about 30%; inactive = the rest.

SMILES	CYP2C19 act	CYP2C19 inhib	PostGolgi ctrl	CYP2C9 activ	PostGolgi yeast	CYP2C9 inhib
CCOc1ccc(N(CC(=O)N2CCCC2)S(=O)(=O)c2c(C)noc2C)cc1	0.6	44.5	12.3	0.9	1.6	6.2
Cc1cc(C(=O)CSc2nnc(-c3ccc(F)cc3)o2)c(C)n1CC1COc2ccccc2O1 (configuration not stated)	0.5	45.3	-2.2	0.5	2.1	53.5*
COc1cc(S(=O)(=O)Nc2cccc(C(=O)O)c2)c(OC)cc1Cl	1.1	-10.2	2.4	1.1	-5.2	-10.0
CSc1ccccc1NC(=O)CCn1c(=O)sc2ccccc21	0.5	51.5*	2.1	1	3.1	3.5
Cc1c(NC(=O)c2cc(-c3cccs3)on2)c(=O)n(-c2ccccc2)n1C	0.9	6.6	-0.1	0.9	0.7	10.1
COc1ccccc1C(c1nnnn1C1CCCC1)N1CCN2CCCC2C1 (configuration not stated)	0.6	43.0	-2.1	0.1	-1.1	85.3*
CC(=O)C1=C(C)NC(SCC(=O)c2ccccc2)=C(C#N)C1c1ccco1 (configuration not stated)	0	98.8*	26.4	0.1	2.3	92.6*
COC(=O)C1CCN(C(=O)C2CCCCC2)CC1	0.3	65.9*	9.5	0.8	4.0	22.5
Cc1ccc(-c2nc(CS(=O)(=O)CC(=O)N3CCc4ccccc4C3)c(C)o2)cc1	0.7	30.2	12.1	0.3	10.9	71.8*
CN1C(=O)C(O)(C2OC(C)(C)CCC2=O)c2ccccc21 (configuration not stated)	0.9	14.7	7.2	0.8	8.9	15.5
CC1(C)N=C(SCC(=O)Nc2ccc(Cl)cc2Cl)C(c2ccccc2)=N1	0.5	54.8*	10.6	0.4	-10.7	62.3*
CN1CCc2c(sc3ncn4nc(-c5ccccc5O)nc4c23)C1	0.8	20.1	-4.1	0.6	5.4	36.1
Cc1ccc(CNn2cnnc2SCC(=O)NC(C)(C)C)cc1	0.9	13.9	4.3	0.9	4.6	8.5
O=C1c2ccccc2C(=O)N1CCCc1nc(-c2ccncc2)no1	0.6	41.2	36.0*	0.6	1.1	43.4
O=C(NCc1cccnc1)C1CCCN(S(=O)(=O)c2ccc(Br)cc2)C1 (configuration not stated)	0.4	63.0*	5.8	0.5	18.1	45.7
O=C(/C=C/c1ccco1)NCC1CCCO1 (configuration not stated)	1	3.3	5.5	1	1.3	4.9
CCOC(=O)/C=C1\SCC(=O)N1CC(=O)Nc1ccccc1OC(F)F	0	95.7*	5.5	0.6	-3.2	37.8
CCN(CC)c1ccc(NC(=O)c2ccc(Br)o2)cc1	0.5	52.3*	0.0	1.1	-3.4	-9.0
COc1ccc(OC)c(S(=O)(=O)n2cnc3cc(C)c(C)cc32)c1	0	97.5*	30.1*	0.1	5.3	86.8*
COc1ccc(OC)c(N=c2oc3c(OC)cccc3cc2C(=O)NCc2ccco2)c1	0.6	45.0	.	0.5	.	50.3*
Cc1ccc(OCC(=O)NN2C(=O)c3ccccc3C2=O)c(C)c1	0.6	35.5	7.0	0.9	-3.4	13.3
Cn1c(=O)[nH]c(=O)c2c1nc(SCCN1CCOCC1)n2Cc1ccccc1	1.1	-8.6	6.4	1	2.1	2.0
Cc1cccc(OC(=O)C2C(c3ccccc3)C(C(=O)O)C2c2ccccc2)c1 (configuration not stated)	0.9	10.0	-6.4	0.4	13.7	59.3*
O=C1c2ccccc2C(=O)N1CCSc1nncs1	0.9	9.6	10.6	0.9	-3.4	8.5
O=C(Cc1ncc(C(F)(F)F)cc1Cl)N1CCN(c2ccc(F)cc2)CC1	0.5	51.3*	-1.9	3.5*	1.4	-248.5
CC(=O)Nc1nc2n(n1)C(c1ccccc1)C=C(c1ccccc1)N2 (configuration not stated)	0.9	8.3	0.5	1	-1.3	-0.3
CCOC(=O)N1CCC(NC(=O)C2CCN(c3ccc(N4CCOCC4)nn3)CC2)CC1	1	-0.5	36.4*	0.9	-4.6	8.1

Source: PubChem BioAssay
